About 8,000 (2.5%) of roughly 320,000 compounds were called active. The full list was thinned out, with actives kept by preference. Values without a mark were called inactive. Rule as the data show it: active = activation above about 47%; inactive = the rest.
These compounds were tested against Aryl hydrocarbon receptor (Homo sapiens) (UniProt P35869) (assay: AHR activators, primary screen, cell-based, luminescence, luciferase reporter, human (AID 2796;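 also: 0% = vehicle wells and 100% = reference agonist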)). Details: AHR-responsive luciferase reporter cells, at 5 µM, hits give high values.
Sequence of Aryl hydrocarbon receptor (Homo sapiens) (P35869 whole entry, looked up): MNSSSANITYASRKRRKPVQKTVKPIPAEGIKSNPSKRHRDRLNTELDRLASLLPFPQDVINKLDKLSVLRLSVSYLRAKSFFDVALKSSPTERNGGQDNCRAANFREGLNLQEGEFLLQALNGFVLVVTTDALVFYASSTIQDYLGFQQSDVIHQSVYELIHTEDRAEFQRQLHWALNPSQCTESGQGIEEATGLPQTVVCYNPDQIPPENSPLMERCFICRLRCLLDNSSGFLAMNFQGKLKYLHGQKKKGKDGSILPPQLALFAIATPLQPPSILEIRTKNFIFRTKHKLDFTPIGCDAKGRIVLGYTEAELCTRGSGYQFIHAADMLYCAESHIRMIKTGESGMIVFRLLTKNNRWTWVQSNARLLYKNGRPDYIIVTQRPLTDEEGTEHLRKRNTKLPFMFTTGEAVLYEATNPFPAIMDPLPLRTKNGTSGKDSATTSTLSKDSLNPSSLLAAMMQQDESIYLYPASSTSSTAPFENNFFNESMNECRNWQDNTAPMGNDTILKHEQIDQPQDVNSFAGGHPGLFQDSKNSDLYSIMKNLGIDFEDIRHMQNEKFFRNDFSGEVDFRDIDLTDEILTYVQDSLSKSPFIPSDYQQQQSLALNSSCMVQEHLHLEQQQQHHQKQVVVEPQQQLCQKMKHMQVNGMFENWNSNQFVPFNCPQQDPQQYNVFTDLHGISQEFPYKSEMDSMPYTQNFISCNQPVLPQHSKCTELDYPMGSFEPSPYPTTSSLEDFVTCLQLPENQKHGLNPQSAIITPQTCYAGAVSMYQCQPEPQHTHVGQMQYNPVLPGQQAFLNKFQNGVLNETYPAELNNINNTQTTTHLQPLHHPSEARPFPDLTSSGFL

Going from C#CCNC(=O)C1=C[C@@H](c2ccccc2)[C@H](CCCO)[C@@H](OCC)O1 to O=C(CCNC(=O)c1ccccc1Cl)NN=Cc1ccco1, the activation falls from 1.77% to -0.2%.

First: CCCCn1nc(C(=O)Nc2ccc(S(=O)(=O)Nc3ncccn3)cc2)c2ccccc2c1=O
Second: COCCCNC(=O)c1ccc(CNS(=O)(=O)c2ccc(NC(C)=O)cc2)cc1
The activation of the first is higher: 2.56% for the first, 0.77% for the second.

Going from CC1=NN(C(N)=S)C(=O)C1N=Nc1cc(Cl)ccc1Cl (centres undefined) to Cc1cccc(N=Nc2c(C)[nH]n(-c3ccccc3)c2=O)c1, the activation rises from 11.5% to 40%.

First: O=C(Cc1c(F)cccc1Cl)Nc1ccc(-n2cnnn2)cc1
Second: O=C(CC1NCCc2ccccc21)Nc1cccc(Cl)c1 (centres undefined)
The activation of the first is lower: 0.09% for the first, 8.99% for the second.

First: O=C(CCc1ccccc1)Nc1ncc([N+](=O)[O-])s1
Second: Nc1c(C(=O)NCc2ccccc2)sc2nc3c(cc12)C(=O)CCC3
The activation of the first is higher: 6.21% for the first, 2.82% for the second.

Compared with CCOC(=O)C(=Cc1ccccc1OC)C(=O)OCC, COC(=O)C(C)C1Sc2ccccc2NC1=O (centres undefined) is higher in activation: -3.1% for the first, -0.86% for the second.

Going from CN(C)c1ccnc2sc(C(=O)c3ccccc3)c(N)c12 to Cc1cccc[n+]1CC(=O)c1ccccc1, the activation falls from 15.9% to 1.77%.

Going from Cc1ccc(N2C(=O)C(NC(=O)c3c(F)cccc3F)(C(F)(F)F)C3=C2CC(C)(C)CC3=O)cc1 (centres undefined) to Cc1ccc(CNC(=O)CC2Sc3ccccc3NC2=O)cc1 (centres undefined), the activation rises from 2.49% to 4%.

First: O=C(CC1NCCNC1=O)Nc1ccc(Oc2ccccc2)cc1 (centres undefined)
Second: O=C(CNC(=O)c1ccc(F)cc1)c1ccccc1
The activation of the first is higher: 5.88% for the first, 3.71% for the second.

First: COC(=O)c1c(C)oc2ccc(N(C(=O)Oc3ccccc3)S(=O)(=O)c3ccccc3)cc12
Second: Cc1ccc(C(=O)N/C(=C\c2cn(S(=O)(=O)N(C)C)c3ccccc23)C(=O)N2CCCC2)cc1
The activation of the first is lower: -0.17% for the first, 0.25% for the second.

Going from Cc1cc(C)n(CC(O)COc2ccc(C(C)(C)C)cc2)n1 (centres undefined) to COc1ccc(OCCNC(=O)c2cc(C3CC3)nc3c2cnn3C(C)C)cc1, the activation rises from 1.06% to 5.03%.

Compared with CC(C)n1ncc2c(C(=O)NCc3ccccc3CN(C)C)cc(C3CC3)nc21, O=C(Nc1ccccc1F)c1ccc2c(c1)OCO2 is higher in activation: 2.81% for the first, 7.6% for the second.

Going from Cc1ccc(OCc2n[nH]c(=S)n2-c2ccccc2)cc1 to S=c1[nH]nc(COc2ccccc2)n1-c1ccccc1, the activation falls from 2.23% to -2.15%.

First: CCc1ccc(C(=O)OCC(=O)NCC(F)(F)F)cc1
Second: COc1ccc(CNC(=O)CNC(=O)c2sc3ccccc3c2Cl)cc1OC
The activation of the first is higher: 1.13% for the first, -3.5% for the second.

Compared with Fc1ccc2cnc(-c3ccccc3)cc2c1, N#Cc1nc(COc2ccc(-c3ccccc3)cc2)oc1NCc1cccnc1 is lower in activation: 31.9% for the first, -4.66% for the second.

First: O=C(NCc1ccc2c(c1)OCO2)c1cc([N+](=O)[O-])ccc1N1CCOCC1
Second: Cc1sc2ncn(CC(=O)NCCCC(=O)N3CCN(c4ccccc4F)CC3)c(=O)c2c1C
The activation of the first is higher: -0.76% for the first, -0.77% for the second.

Compared with Cc1nnc(C)c2c(C)n(N)c(C)c12, C=CCSc1nnc(Cn2c(=O)sc3ccccc32)n1C is higher in activation: -0.81% for the first, 0.37% for the second.

First: CN1CCc2ccccc2C1Cc1ccccc1NC(=O)c1sc2ccccc2c1Cl (centres undefined)
Second: COc1ccc(Nc2oc(-c3ccccc3Cl)nc2C#N)cc1
The activation of the first is higher: 11.4% for the first, -7.03% for the second.

Compared with O=C(CCNS(=O)(=O)c1ccccc1)NCCSc1ccc(Br)cc1, Cc1cccc(N(C)C(=O)c2cc3c(=O)[nH]c4ccc(C)cc4c3s2)c1 is higher in activation: -0.18% for the first, 39% for the second.

For Cc1[nH]n(C(N)=S)c(=O)c1N=Nc1ccc(Cl)cc1Cl, the activation was 55.6% (active).
O=C(Cc1c(F)cccc1Cl)Nc1ncc([N+](=O)[O-])s1 was tested, and the activation was 48.5% (active).
CCN(CC)C(=O)c1sc2nc(-c3ccccc3)ccc2c1N was tested, and the activation was 76.4% (active).
In the case of O=C(CC1Nc2ccccc2NC1=O)Nc1ccccc1NC(=O)CC1Nc2ccccc2NC1=O (centres undefined), the activation is reported as 47.5% (active).
In the case of O=C(CC1Nc2ccccc2NC1=O)Nc1ccccc1 (centres undefined), the activation is reported as 101% (active).
For CC(C)n1ncc2c(C(=O)Nc3ccc(CC#N)cc3)cc(C3CC3)nc21, the activation was 89.9% (active).
S=c1[nH]nc(-c2cc(-c3ccsc3)n[nH]2)n1-c1ccccc1 was tested, and the activation was 84% (active).
In the case of Fc1ccccc1-c1cc2cc3c(cc2cn1)OCO3, the activation is reported as 77.2% (active).
With O=C(N/N=C/c1c(Cl)[nH]c2ccccc12)c1sc2ccccc2c1Cl the activation was 74.3% (active).
With CCOc1ccc(Nc2oc(Cc3ccccc3)nc2C#N)cc1 the activation was 58.1% (active).
For O=C(C[n+]1cc(Br)cc2ccccc21)c1ccc(F)cc1, the activation was 58.6% (active).
